Results published in the supplement of paper PMC6897291.

Experiments:
[1] = tested on: U-2932; test: growth inhibition by drug alone (1 - RLU/untreated control) (fraction); higher = stronger inhibition; conditions: 177Lu-lilotomab satetraxetan 0 ug/ml
Method in brief: (§1)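 With or without 18 h pretreatment by a radiolabelled anti-CD37 antibody conjugate (~600 MBq/mg; 0.5 µg/ml RIVA, 1 µg/ml U-2932), RIVA and U-2932 cells were washed and plated at 3,000 cells/well. Pre-printed compound doses were 10/100 nM for RIVA and 10/1,000 nM for U-2932. Growth inhibition uses RealTime-Glo RLU relative to the untreated no-drug wells. The calculation is 1 − RLU/mean of 48 such wells per plate, with reads daily from day 3 after 1 h at 37°C.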

[2] = tested on: RIVA; test: as above; conditions: 177Lu-lilotomab satetraxetan 0 ug/ml
Method in brief: as §1

[3] = tested on: U-2932; test: growth inhibition by drug plus 177Lu-lilotomab satetraxetan (1 - RLU/untreated control) (fraction); higher = stronger inhibition; conditions: 177Lu-lilotomab satetraxetan 1 ug/ml
Method in brief: as §1

[4] = tested on: RIVA; test: as above; conditions: 177Lu-lilotomab satetraxetan 0.5 ug/ml
Method in brief: as §1

Row | Compound | growth inhibition by drug alone ([1]; 10 nM, time (day): 3) | growth inhibition by drug alone ([1]; 10 nM, time (day): 4) | growth inhibition by drug alone ([1]; 10 nM, time (day): 5) | growth inhibition by drug alone ([1]; 10 nM, time (day): 6) | growth inhibition by drug alone ([1]; 1000 nM, time (day): 3) | growth inhibition by drug alone ([1]; 1000 nM, time (day): 4) | growth inhibition by drug alone ([1]; 1000 nM, time (day): 5) | growth inhibition by drug alone ([1]; 1000 nM, time (day): 6) | growth inhibition by drug alone ([2]; 10 nM, time (day): 3) | growth inhibition by drug alone ([2]; 10 nM, time (day): 4) | growth inhibition by drug alone ([2]; 10 nM, time (day): 5) | growth inhibition by drug alone ([2]; 10 nM, time (day): 6) | growth inhibition by drug alone ([2]; 100 nM, time (day): 3) | growth inhibition by drug alone ([2]; 100 nM, time (day): 4) | growth inhibition by drug alone ([2]; 100 nM, time (day): 5) | growth inhibition by drug alone ([2]; 100 nM, time (day): 6) | growth inhibition by drug plus 177Lu-lilotomab satetraxetan ([3]; 10 nM, time (day): 3) | growth inhibition by drug plus 177Lu-lilotomab satetraxetan ([3]; 10 nM, time (day): 4) | growth inhibition by drug plus 177Lu-lilotomab satetraxetan ([3]; 10 nM, time (day): 5) | growth inhibition by drug plus 177Lu-lilotomab satetraxetan ([3]; 10 nM, time (day): 6) | growth inhibition by drug plus 177Lu-lilotomab satetraxetan ([3]; 1000 nM, time (day): 3) | growth inhibition by drug plus 177Lu-lilotomab satetraxetan ([3]; 1000 nM, time (day): 4) | growth inhibition by drug plus 177Lu-lilotomab satetraxetan ([3]; 1000 nM, time (day): 5) | growth inhibition by drug plus 177Lu-lilotomab satetraxetan ([3]; 1000 nM, time (day): 6) | growth inhibition by drug plus 177Lu-lilotomab satetraxetan ([4]; 10 nM, time (day): 3) | growth inhibition by drug plus 177Lu-lilotomab satetraxetan ([4]; 10 nM, time (day): 4) | growth inhibition by drug plus 177Lu-lilotomab satetraxetan ([4]; 10 nM, time (day): 5) | growth inhibition by drug plus 177Lu-lilotomab satetraxetan ([4]; 10 nM, time (day): 6) | growth inhibition by drug plus 177Lu-lilotomab satetraxetan ([4]; 100 nM, time (day): 3) | growth inhibition by drug plus 177Lu-lilotomab satetraxetan ([4]; 100 nM, time (day): 4) | growth inhibition by drug plus 177Lu-lilotomab satetraxetan ([4]; 100 nM, time (day): 5) | growth inhibition by drug plus 177Lu-lilotomab satetraxetan ([4]; 100 nM, time (day): 6)
1 | COc1cc(N2CCC(N3CCN(C)CC3)CC2)ccc1Nc1ncc(Cl)c(Nc2ccccc2S(=O)(=O)C(C)C)n1 | 0.0279 | 0.0267 | -0.0689 | -0.173 | 0.411 | 0.377 | 0.328 | 0.37 | -0.00616 | -0.0284 | -0.166 | -0.627 | -0.194 | -0.141 | -0.341 | -0.647 | -0.0224 | 0.0234 | 0.0221 | 0.0517 | 0.226 | 0.3 | 0.325 | 0.525 | 0.354 | 0.492 | 0.509 | 0.521 | 0.198 | 0.273 | 0.278 | 0.268
2 | Nc1ccccc1NC(=O)c1ccc(CNC(=O)OCc2cccnc2)cc1 [Entinostat (MS-275, SNDX-275)] | 0.036 | 0.00325 | 0.00221 | 0.0268 | 0.833 | 0.861 | 0.874 | 0.887 | -0.0286 | -0.0282 | -0.046 | -0.113 | 0.288 | 0.217 | 0.174 | 0.114 | 0.053 | 0.0586 | 0.0668 | 0.217 | 0.855 | 0.89 | 0.908 | 0.928 | 0.486 | 0.568 | 0.585 | 0.591 | 0.604 | 0.62 | 0.628 | 0.595
